This excerpt belongs to a sample that is enriched for hits.
Pf Dd2 inh: inhibitors of Plasmodium falciparum Dd2 growth | P. falciparum Dd2 growth, SYBR Green, 72 h | AID 1347417 | Potency, µM (doses to about 28.9 µM), inactives show at the highest dose activity, negative = inhibition, hits mostly inhibitors | 120,000 tested, 4.3% active; active means well fitted inhibition curve with a large enough effect;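 further: plate controls were DMSO vehicle for no effect and reference drug for full effect; nearly all actives have a fitted effect of over 65% in size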
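Readout: SYBR Green fluorescence, 485 nm excitation, 535 nm emission, after ~16 h lysis at 37C. Before that, Dd2-infected red cells (2.5% hematocrit) grew 72 h with compound, 29 uM top final concentration.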
Starred values were filed as active, the others as inactive; i = inactive; [ ] = another dose, or the depositor's remark. Potency means the concentration at half of the fitted maximal effect.

SMILES	Pf Dd2 inh
Cc1ccc2c(=O)cc(C(=O)Nc3ccc(S(=O)(=O)N4CCCC(C)C4)cc3)oc2c1C (stereo unspecified)	36%
COc1cccc(-c2n[nH]c3c2C(c2ccccn2)N(C)C3=O)c1 (stereo unspecified)	5%
COc1ccc(C2Cn3nnc(C(=O)NC4CCCCCCC4)c3CO2)cc1 (stereo unspecified)	8.9µM*
Cc1cc(NC(=O)c2ccc3c(c2)N(Cc2cccc(Cl)c2)C(=O)c2ccccc2S3=O)ccc1Br (stereo unspecified)	10µM*
COC(=O)COc1ccc(-c2nnc(Nc3ccc(O)cc3)c3ccccc23)cc1	i
O=C1NCc2ccccc2CC12CCCN(Cc1c(F)cccc1Cl)C2 (stereo unspecified)	-20%
CCC(=O)Nc1ccccc1-c1nc2ccccc2n(C(C)C(=O)Nc2ccc(OC)cc2)c1=O (stereo unspecified)	10µM*
COc1ccccc1NC(=O)c1sc2nc(C)c(C(=O)Nc3ccc(C)cc3C)c(-c3ccc(C)o3)c2c1N	11µM*
CCOc1ccc(C(=O)N2CCc3cc(OC)c(OC)cc3C2COc2ccc3c(C)cc(=O)oc3c2)cc1OCC (stereo unspecified)	3.2µM*
COc1ccc(C(=O)N2C(C(=O)N3CCOCC3)COC23CCN(C(=O)C2CCC2)CC3)cc1 (stereo unspecified)	-10%
COc1cccc(CN2CC[C@H](c3nnc(-c4ccco4)o3)C2)c1	i
COCCOC1CCN(C(=O)COc2ccccc2)CC1	3%
CN(C)CC(=O)N1C[C@@H]2CN(c3cc(C4CC4)ncn3)C[C@]2(C(=O)O)C1	-6%
Cc1noc([C@@H]2CN(C(=O)c3occc3C)C[C@H]2COCC2CC2)n1	-14%
O=C(NCCc1ccncc1)C1CN(S(=O)(=O)c2ccccc2)CC12CCOCC2 (stereo unspecified)	3%
CN(C)CC(=O)N1Cc2ccccc2CC2(CCN(CC3CCOCC3)C2)C1 (stereo unspecified)	-21%
Cc1cnc(C(=O)N2CCC(F)(c3nc(-c4ccncc4)no3)CC2)cn1	-8%
Cc1ccc(NC(=O)c2c(C)oc3ncnc(N4CCCCC4)c23)cc1Cl	-6%
CCOc1ccccc1CNC(=O)c1cc2cn(C(C)C)cc2s1	-12%
COCC(=O)N[C@@H]1CN(Cc2cccc(OC)c2OC)C[C@H]1CO	i
CCc1nc2c(c(-c3ccc(Cl)cc3)n1)CN(CC1CC1)CC2	4.5µM*
O=C1CCN(S(=O)(=O)c2ccccc2)CCCC(C(=O)NCCc2ccccn2)CCN1 (stereo unspecified)	11%
Cc1cccc(Cn2c(SCc3ccc(C(=O)NC4CCCC4)cc3)nc3cccnc32)c1	-26%
O=C(Nc1c(C(=O)N2CCN(c3ccccc3F)CC2)oc2ccccc12)c1ccco1	4%
COc1ccc(CN2Cc3cc(NC(=O)c4ccc(F)cc4)ccc3OC(C)C2=O)c(OC)c1 (stereo unspecified)	i
SMILES	Pf Dd2 inh
O=C(NC1CCCC1)C1c2ccccc2C(=O)N(Cc2ccccc2)C12CCCC2 (stereo unspecified)	-26%
COCCN(C)C[C@H]1C[C@H](CO)CN(C(=O)c2ccc(SC)cc2)C1	-11%
Cc1ccc(CSc2nc3cc(C(=O)NC4CCCC4)ccc3c(=O)n2Cc2ccccc2)cc1	16%
COc1ccc(O)c(CN2CCC(CO)(Cc3ccccc3Cl)CC2)c1	8.9µM*
CN1C[C@H](NCc2cccc(Cl)c2)CCC[C@@H](C(=O)N(C)Cc2cccnc2)CC1=O	12%
CN1CCCCCCN(C(=O)NC2CCCCC2)[C@H]2CCC[C@H]2C1=O	i
CCN(CC)c1ccc(-n2nc3cc(C)c(NC(=O)c4ccccc4F)cc3n2)cc1	1.4µM*
COCCCNC(=O)C1(CCO)CC12CCOCC2 (stereo unspecified)	13%
CC1=NOC2(CCN(C(=O)c3ccc(F)cc3)CC2)C1	-17%[44.1 µM]
NC(=O)[C@@H]1CCCN1C(=O)C1CCN(c2nc(-c3ccccc3)nc3c2CCC3)CC1	-20%
COc1cccc(COC2CN(CC(C)C)C(=O)CN(C(=O)c3snnc3C)C2)c1 (stereo unspecified)	-11%
CC(C)n1cc(CN2CCC(CO)(Cc3ccccc3Cl)CC2)cn1	-11%
CCOC(=O)C1(Cc2ccccc2C)CCCN(Cc2nccn2CC)C1 (stereo unspecified)	10µM*
C=CCNC(=O)Cc1ccc(N(Cc2ccccc2)C(=O)c2ccco2)cc1	i
Cc1cc(Cn2cc3c4c(cccc42)[C@H](CC(C)C)N[C@H](C(=O)NCc2nccs2)C3)no1	-7%
CCOC(=O)c1ccccc1NC(=O)CN1C(=O)CC(c2ccccc2)Sc2ccccc21 (stereo unspecified)	i
CN1C(=O)c2cccn2CC1CNC(=O)c1cn[nH]c1-c1ccccc1 (stereo unspecified)	6%
Cc1ccc(OCc2nc(C3CN(C(=O)c4cc(C)nn4C)C3)no2)cc1	20%
O=C(COc1ccccc1)N1CC(F)(F)C[C@H]1c1nnc(C2CC2)o1	25%
O=c1cc(-c2ccccn2)oc2c(-c3cccc(CO)c3)nccc12	i
CC(C)NC(=O)c1ccc(Cn2c(SCc3ccc(F)cc3)nc3cccnc32)cc1	-7%
Cc1ccccc1NC(=O)Cn1c(=O)n(CCCC(=O)NCc2ccc3c(c2)OCO3)c(=O)c2ccccc21	22%
O=C(CCS(=O)(=O)c1cc(Br)cc2c1N(C(=O)C1CC1)CC2)N1CCN(c2ccc(F)cc2)CC1	7.9µM*
O=C1NCCOCCN(S(=O)(=O)c2cccnc2)[C@H]2CCC[C@@H]12	i
CN1C[C@H](C(=O)Nc2ccncn2)C[C@H]1c1cccc(C(F)(F)F)c1	-5%[44.1 µM]
SMILES	Pf Dd2 inh
CS(=O)(=O)N1C[C@H]2CCN(C(=O)c3ncccc3F)C[C@H]21	11%
Cc1cc(C)c(NC(=O)Cn2cccc2-c2nc(-c3ccc4c(c3)OCO4)no2)c(C)c1	11%
CCn1c(C2CCCNC2)nn(Cc2ccc(C(C)C)cc2)c1=O (stereo unspecified)	-25%
O=C(COc1ccccc1)N1CCC2(CC1)NC(=O)N(c1cccc(F)c1)N2	i
CCC(c1ccccc1)N1Cc2cc(NS(=O)(=O)c3ccc(F)cc3)ccc2OC(C)C1=O (stereo unspecified)	i
CCOc1ccc(C2Cn3nnc(-c4nc(-c5ccccc5C)no4)c3CO2)cc1 (stereo unspecified)	i
COc1ccc(CN2Cc3cc(NC(=O)c4ccccc4F)ccc3OC(C)C2=O)c(OC)c1 (stereo unspecified)	3.2µM*
CCN1CC2(CCN(Cc3cnn(-c4ccc(F)cc4)c3)CC2)CC1=O	-10%
Cc1[nH]c2ccccc2c1SCCNC(=O)c1ccccc1F	-8%
O=C1NC(=NC2CCCC2)C2(CCN(Cc3cccnc3)CC2)N1c1cc(F)cc(F)c1	-68%
COCCN1CCCCC(CC(=O)Nc2ccc(C)c(F)c2)C1=O (stereo unspecified)	-20%
COc1ccc(CN2C(=O)[C@@H]3C[C@@H](CN3C(C)C)Oc3ccccc32)cc1	26%[44.1 µM]
O=C(Cn1nc2n(c1=O)CCCCC2)NCc1ccc2c(c1)OCO2	-23%
Cc1cccc(NC(=O)Cn2c(C)cc3nc4n(c(=O)c32)CCCCC4)c1	i
CCc1noc(-c2cccn3c(CNC(=O)c4ccccn4)nnc23)n1	-26%
CCCCNC(=O)c1cn(C)c2ccc(S(=O)(=O)N3CCCC3)cc2c1=O	-5%
CCOC(=O)c1ccc(NC(=O)CC2C(=O)N(c3ccc(C)cc3)C(=O)N2C2CCCCC2)cc1 (stereo unspecified)	15%
CC(C)c1nc(-c2ccc(OC3CCNC3)cc2)no1 (stereo unspecified)	i[5.79 µM]

High-throughput results as filed in PubChem.
